From PubChem BioAssay
In the library only some 2.5% were active in any assay of this set; here they are far more common.
PAX8 inh HTS: PAX8 transcriptional activity inhibition | inhibition, % at 12.6 µM | RMG-I TPO-luciferase reporter, SteadyGlo, 24 h | actives 1.2% (n = 360,000);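 active = mean replicate inhibition at least 60% with every replicate also reaching 60%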;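 note: luciferase light reporting Pax8 driven TPO promoter activity; plate controls were median of neutral control wells for no effect and mitoxantrone controls for full effect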
Env fusion inh: inhibitors of HIV Env-mediated cell fusion; actives 1.1% (n = 360,000); inhibition, % at 12.3 µM; AID 651610; HeLa-JRFL Env/CEM21 cell fusion, luciferase;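 active = mean replicate inhibition score of at least 50 and every replicate individually at or above 50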;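 note: 0% = plate neutral controls and 100% = maraviroc near 300 nM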
EWS-Fli block: EWS/Fli transcriptional activity inhibition; inhibition, % at 12.6 µM; actives 0.67% (n = 350,000); A673 NR0B1-luciferase reporter, viability-normalised;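 active = mean inhibition of at least 50% after viability correction, with every replicate also passing that limit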;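 note: firefly luciferase signal divided by Alamar Blue viability fluorescence both relative to DMSO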
F508del corr: CFTR F508del correction in bronchial cells. CFBE cells, YFP halide quenching; stimulated with forskolin plus potentiator P3; % fluorescence drop versus neutral controls. activity (quench increase), % at 7.58 µM. actives 0.36% (n = 350,000);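 active = mean added fluorescence quench of at least 8% versus neutral control, with both replicates also reaching 8%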;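 note: cells transiently co-express mutant CFTR-F508del with the halide-sensitive YFP; corrector assay measuring rescue of mutant channel to the surface after 24 h compound exposure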
GAA850 FXN act: frataxin GAA850 promoter activation; activation, % at 6 µM; HEK293 lucGAA850 FXN promoter luciferase reporter, 24 h; percent of 10 µM SAHA response; AID 540364; actives 0.56% (n = 360,000);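 active = activation above the average of all compounds screened plus 3 SD, cutoff fixed separately per campaign, cut at about 7.5% in these data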;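 note: 0% = DMSO wells and 100% = 10 µM SAHA wells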
GAA30 counter: counter-screen for GAA850 frataxin promoter activators: GAA30 promoter activation; shares compounds with GAA850 FXN act; HEK293 lucGAA30 FXN promoter luciferase, 24 h; DMSO = 0%, 5 µM ipriflavone = 100%; activation, % at 6 µM; actives 66% (n = 1,900); AID 588350;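 active = mean activation above the mean of solvent-only control wells plus 3 SD, cut at about 22% in these data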;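 note: counterscreen of GAA850 promoter hits where activity marks nonselective or luminescence artifacts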
FXN GAA850 conf: confirmation of GAA850 frataxin (FXN) promoter activators. shares compounds with GAA850 FXN act. HEK293 lucGAA850 FXN promoter luciferase reporter, 24 h; 100% = activation by SAHA. activation, % at 6 µM. actives 86% (n = 1,900). AID 588351;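 active = mean activation above a set limit taken from the primary screen, cut at about 8% in these data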;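 note: 0% = DMSO wells and 100% = 10 µM SAHA wells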
* = called active by the depositor; / = no result shown; [ ] = remark or other dose.

SMILES	PAX8 inh HTS	Env fusion inh	EWS-Fli block	F508del corr	GAA850 FXN act	GAA30 counter	FXN GAA850 conf
Cc1ccc(N2C(=O)N3[C@H](c4ccc(F)cc4)[C@@H]4C(=O)N(C5CCCCC5)C(=O)[C@@H]4[C@]3(Cc3ccccc3)C2=O)cc1	17.4	55.8*	3.0	-1.3	11.5*	30.6*	10.8*
N#Cc1cccc(-c2ccc([C@@H]3[C@@H](CO)N4CCCCN(C(=O)Nc5ccccc5)C[C@@H]34)cc2)c1	5.4	/	22.6	3.2	/	/	/
COc1cc2c3c(cccc3c1)C(=O)N(CCN1CCCC1)C2=O	14.8	21.3	6.0	4.0	27.4*	-28.8	131.3*
CCN1[C@@H]2c3ccc(-c4cccc(F)c4)c(=O)n3C[C@@H]2[C@@H](CO)[C@@H]1C(=O)N[C@@H](C)c1ccccc1	/	/	1.0	2.6	/	/	/
O=C(OC(C(=O)Nc1ccc(Cl)cc1C(F)(F)F)c1ccccc1)c1c(Cl)cccc1Cl (centres undefined)	16.2	73.3*	-1.1	/	11.4*	17.8	10.6*
O=C1c2cc([N+](=O)[O-])cc3cc([N+](=O)[O-])cc(c23)C(=O)N1c1ccccn1	31.9	/	26.4	-0.4	8.2*	14.9	17.3*
COc1cccc2sc(NNC(=O)C3=COCCO3)nc12	-16.4	3.3	-51.0	2.4	8.2*	86.3*	32.7*
O=C1[C@H]2[C@@H](c3ccc(F)cc3)N3C(=O)N(c4cccc(F)c4)C(=O)[C@@]3(Cc3ccccc3)[C@H]2C(=O)N1C1CCCCC1	5.8	95.0*	2.9	-2.9	11.2*	27.9*	14.0*
C=CC[C@H](CC(=O)NCCO)C(=O)N[C@H](COC(=O)[C@@H](CC=C)Cc1ccc(F)cc1)c1ccccc1	6.3	43.4	0.1	3.4	1.7	/	/
CC1(C(=O)NS(=O)(=O)c2ccccc2Cl)CCN1C(=O)CCc1ccc(Cl)cc1Cl (centres undefined)	11.4	4.2	-1.1	0.1	1.2	/	/
CN(C)C(=S)N=c1ssc(=S)n1Cc1ccccc1	25.1	-166.8	37.2	1.2	21.0*	3.8	28.1*
N#Cc1sc2nc(N3CCCCC3)c3c(c2c1N)CCCC3	/	/	/	/	7.6*	17.7	17.3*
O=C(CN1CCOCC1)NCC[C@H]1CC[C@H](NC(=O)Nc2ccc(C(F)(F)F)cc2)[C@@H](CO)O1	-1.7	7.8[16.7 µM]	-0.3	2.8	/	/	/
Cc1ccc(-n2ncc3c(=O)n(CC(=O)N4CCN(c5ccccc5)CC4)cnc32)cc1	4.9	-5.2	0.2	0.1	0.6	/	/
O=C(/C=C\c1ccc(-c2ccccc2)o1)c1ccccc1	-21.5	-77.4	/	/	11.7*	67.4*	27.1*
Cc1ccccc1-c1ccc(C(=O)Nc2cccc(F)c2)o1	-5.2	21.0	-79.0	1.0	7.7*	57.3*	17.3*
COc1ccc(Oc2ccc(/C=N/NC(=O)c3cccnc3)cc2[N+](=O)[O-])cc1	-41.6	-19.8	6.8	2.3	-1.6	/	/
CCOC(=O)C1=C(COC(=O)/C=C/c2ccccc2Cl)NC(=O)NC1C (centres undefined)	-7.4	-5.3	/	-0.5	8.0*	48.6*	18.8*
C[C@H](CO)N1C[C@H](C)[C@H](CN(C)C(=O)Cc2cccnc2)Oc2ncc(C#Cc3ccccc3F)cc2C1=O	/	5.5[16.7 µM]	-6.6	2.4	/	/	/
Cc1ccc(S(=O)(=O)N(C)C[C@H]2Oc3ccc(NS(C)(=O)=O)cc3C(=O)N([C@H](C)CO)C[C@@H]2C)cc1	/	-0.2[16.7 µM]	-2.6	-2.2	/	/	/
C[C@@H]1CN([C@@H](C)CO)C(=O)c2cccc(NC(=O)NC3CCCCC3)c2O[C@@H]1CN(C)S(=O)(=O)c1ccc(F)cc1	8.2	/	5.5	-1.2	/	/	/
Cc1cc2nc(N)sc2cc1C	/	/	/	/	8.4*	108.8*	26.5*
CCCC#Cc1ccc2c(c1)O[C@@H](CN(C)C(=O)c1cnccn1)[C@@H](C)CN([C@H](C)CO)S2(=O)=O	/	-8.3[16.7 µM]	-1.8	3.8	/	/	/
Cc1sc(NC(=O)C2C3CCC(O3)C2C(=O)O)nc1-c1ccc(CC(C)C)cc1 (centres undefined)	-108	/	/	/	13*	62*	26*
Cc1cc(C(=O)Nc2cnc3ccccc3c2)ccc1[N+](=O)[O-]	-117.3	-24.2	-74.3	-3.2	5.5	/	/
CCCc1cc(C(=O)Nc2cccc(C(C)=O)c2)no1	-78.1	/	-71.5	-0.6	24.7*	76.4*	23.3*
CC(=O)Nc1ccc(-c2csc(NC(=O)CCNC(=O)c3ccco3)n2)cc1	/	9.1	2.3	-3.6	-0.1	/	/
O=c1[nH]c2ccccc2c2cn(-c3ccccc3)nc12	-79.8	0.0	-110.5	3.5	8.8*	112.4*	45.6*
